From PubChem
PglD DTNB: inhibitors of Campylobacter jejuni PglD acetyltransferase | AID 602405 | 360,000 tested, 0.098% active | inhibition, % at 12.5 µM | purified PglD enzyme, DTNB colorimetric CoA detection; in the data active means inhibition above about 16%, passing the limit was not always enough
ERp5 block: blocks human ERp5 reductase activity on insulin | ERp5 insulin aggregation, absorbance 650 nm, 90 min | inhibition, % at 9.99 µM | 350,000 tested, 0.05% active;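 active means mean replicate inhibition above about 25%, with every replicate also reaching it, limit read from the data, passing the limit was not always enough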
Target sequence (Q15084 whole entry, looked up): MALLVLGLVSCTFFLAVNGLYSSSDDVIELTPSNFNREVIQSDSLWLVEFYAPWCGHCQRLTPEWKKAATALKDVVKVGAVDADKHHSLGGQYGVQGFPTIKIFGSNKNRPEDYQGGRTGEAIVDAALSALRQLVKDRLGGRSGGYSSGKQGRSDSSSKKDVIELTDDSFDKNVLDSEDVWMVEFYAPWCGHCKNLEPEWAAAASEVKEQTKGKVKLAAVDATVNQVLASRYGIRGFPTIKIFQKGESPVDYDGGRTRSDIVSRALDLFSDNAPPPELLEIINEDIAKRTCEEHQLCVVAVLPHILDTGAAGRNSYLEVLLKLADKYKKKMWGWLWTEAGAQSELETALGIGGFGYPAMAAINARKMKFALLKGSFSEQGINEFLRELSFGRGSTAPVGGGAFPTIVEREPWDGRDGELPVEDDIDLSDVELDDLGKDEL
ALR inh: blocks human ALR sulfhydryl oxidase activity. P55789. purified ALR, DTT oxidation, H2O2 HRP-luminol luminescence. inhibition, % (concentration not given with the values). 290,000 tested, 3.8% active. AID 485317;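 active means mean replicate inhibition above about 79%, with every replicate also reaching it, limit read from the data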
Target sequence (P55789 whole entry, looked up): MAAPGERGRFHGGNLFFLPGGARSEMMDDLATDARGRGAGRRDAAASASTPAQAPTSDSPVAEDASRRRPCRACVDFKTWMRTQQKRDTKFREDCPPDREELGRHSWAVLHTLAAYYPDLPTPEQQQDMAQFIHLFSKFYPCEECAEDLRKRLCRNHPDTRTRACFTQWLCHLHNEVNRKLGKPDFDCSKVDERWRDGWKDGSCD
ARNT-TACC3 inh: ARNT/TACC3 interaction disruption; Q9Y6A5; AlphaScreen His-ARNT PAS-B/GST-TACC3 binding, luminescence; TACC3 fragment carries E629A point mutation; inhibition, % at 9.99 µM; 390,000 tested, 0.66% active;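 active means mean inhibition of replicates at least 50% and at least half of replicates each reaching 50%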
NRP1-CendR mod: alters CendR peptide binding to human NRP-1; AID 602438; FAM-RPARPAR peptide binding to NRP-1, fluorescence polarization; inhibition, % at 25 µM; 360,000 tested, 0.85% active;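 active means inhibition or corrected inhibition above about 18%, plus a signal ratio from 0.5 to 1.5, limit read from the data, passing the limit was not always enough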
PDI inh: PDI (human) enzyme inhibition; P07237; PDI insulin aggregation turbidity, A650, 90 min; inhibition, % at 10 µM; 350,000 tested, 0.052% active;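 active means mean inhibition across replicates of 30% or more, whatever share of single replicates reach that level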
Each line names hits and unclear results; the compound was inactive in the other large screens. Only a selection was taken, and hits are over-represented in it overall.

C[C@@H]1CN([C@H](C)CO)C(=O)c2cc(C#C[C@@H](C)O)cnc2O[C@@H]1CN(C)C(=O)c1ccncc1	none (no result: ALR inh, NRP1-CendR mod, PDI inh)
Cc1nc2ccc(-c3nc4cc(N)ccc4o3)cc2[nH]1	ALR inh 98 (no result: ERp5 block)
CNC[C@H]1OCCCC[C@@H](C)Oc2ccc(NC(=O)Nc3ccc(F)cc3)cc2C(=O)N([C@@H](C)CO)C[C@H]1C	none (no result: ALR inh, NRP1-CendR mod, PDI inh)
CCOC(=O)CSC1=Nc2ccccc2C2=NC(CC(=O)NCc3ccccc3)C(=O)N12 (stereo unspecified)	ALR inh 98.1 (no result: ERp5 block)
COc1ccc(-c2n[nH]c(=S)n2-c2ccc3c(c2)OCCO3)cc1	ALR inh 91.0 (no result: ERp5 block)
O=C(Nc1cc(Cl)c(O)c(Cl)c1)C1CCCO1 (stereo unspecified)	ALR inh 98
C[C@H](CO)N1C[C@H](C)[C@@H](CN(C)CC2CCCCC2)Oc2ccc(NC(=O)Nc3ccccc3)cc2C1=O	none (no result: ALR inh, NRP1-CendR mod, PDI inh)
COC(=O)C1=C(C)NC(C)=C(C(=O)OC)C1c1ccc(NC(C)=O)cc1	none
CN1C(=O)c2cc(NC(=O)c3cccc(F)c3)ccc2OC[C@H]2O[C@H](CC(=O)Nc3ccccc3)CC[C@H]21	none (no result: ERp5 block, ALR inh, ARNT-TACC3 inh, NRP1-CendR mod, PDI inh)
Nc1nc2nn(-c3ccccc3)nc2c(=O)[nH]1	none
CCOC(=O)/C(C#N)=C\N(C)C	none (no result: PglD DTNB, ERp5 block)
CN(C)c1ccc(/C=N/NC(=O)c2ccccc2)cc1	none (no result: ALR inh, ARNT-TACC3 inh)
COc1ccc(C(=O)CCN2CCc3cc(OC)c(OC)cc3C2)cc1	ALR inh 98
O=C(C1CCCC1)N1CC[C@@H]2[C@H]1c1cc(C3=CCCCC3)ccc1N[C@@H]2CO	none (no result: PglD DTNB, ALR inh, ARNT-TACC3 inh, NRP1-CendR mod, PDI inh)
O=C(NC[C@H]1[C@@H](c2ccccc2)[C@H](CO)N1C(=O)C1CCC1)NC1CCCC1	none (no result: ERp5 block, ALR inh, NRP1-CendR mod, PDI inh)
Cc1[nH]c2ccccc2c1C(c1ccccn1)N1CCCC1 (stereo unspecified)	none (no result: PglD DTNB, ALR inh)
CC1=C(C(=O)OCC2CCCO2)C(c2ccccc2)NC(=O)N1 (stereo unspecified)	ERp5 block inconclusive, NRP1-CendR mod 28
Cc1ccc2cc(C#N)c(SCC(=O)N3CCCc4ccccc43)nc2c1C	NRP1-CendR mod 24 (no result: PglD DTNB)
O=C1NC[C@@H](Cc2ccc(O)cc2)N(CCCCC2CCCCC2)C1=O	none (no result: PglD DTNB, ALR inh, ARNT-TACC3 inh, PDI inh)
NC(=O)COC(=O)c1c2c(nc3ccccc13)CCCC2	none (no result: PglD DTNB)
Cc1cc(C(=O)CSC(C)c2nc3ccccc3c(=O)[nH]2)c(C)n1C (stereo unspecified)	ALR inh 98.8 (no result: ERp5 block)
CCOc1ccccc1NC(=O)c1cccc(S(=O)(=O)N(Cc2ccccc2)c2ccccc2OC)c1	NRP1-CendR mod 30
CCc1ccc2c(c1)Sc1ccccc1CC2N1CCN(C)CC1 (stereo unspecified)	none
CCOc1ccc(CCN2C(=S)N([C@@H](CC(C)C)CN3CCC[C@@H]3CN3C(=S)NC[C@@H]3CC(C)C)C[C@@H]2Cc2ccc(O)cc2)cc1	NRP1-CendR mod 24 (no result: ALR inh, ARNT-TACC3 inh, PDI inh)
CC1CC(Nc2ccccc2)c2ccccc2N1C(=O)c1ccco1 (stereo unspecified)	ALR inh 98.7
CSC(=NC#N)N1CCN(c2ccccc2)CC1	ALR inh 76.2 (no result: ERp5 block, ARNT-TACC3 inh)
COc1cc(/C=N/NC(=O)c2cc(-c3ccccc3Cl)nc3ccccc23)cc(OC)c1O	none (no result: PglD DTNB)
CC(C)NC(=O)Nc1ccc2c(c1)CC(=O)N([C@H](C)CO)C[C@H](C)[C@@H](CN(C)S(=O)(=O)c1cn(C)cn1)O2	none (no result: ALR inh, NRP1-CendR mod, PDI inh)
COc1ccccc1N=Cc1c(C)[nH]n(-c2ccc(C)cc2C)c1=O	none (no result: PglD DTNB)
C[C@@H]1CN([C@@H](C)CO)C(=O)c2cc(NC(=O)Nc3cccc4ccccc34)ccc2O[C@@H](C)CCCCO[C@H]1CN(C)Cc1ccc2c(c1)OCO2	none (no result: ERp5 block, ALR inh, NRP1-CendR mod, PDI inh)
COc1ccc(CN2CCC(n3nccc3NC(=O)C3CC3)CC2)cc1O	NRP1-CendR mod 23
C[C@@H]1CN([C@H](C)CO)C(=O)c2cccc(NC(=O)CCCCCC(=O)Nc3ccccc3N)c2O[C@H]1CN(C)Cc1ccc(C(F)(F)F)cc1	none (no result: PglD DTNB, ALR inh, ARNT-TACC3 inh, NRP1-CendR mod, PDI inh)
C[C@@H]1CN([C@H](C)CO)C(=O)Cc2cc(NS(C)(=O)=O)ccc2O[C@@H]1CN(C)C(=O)Nc1ccc(C(F)(F)F)cc1	none (no result: ALR inh, NRP1-CendR mod, PDI inh)
O=C(/C=C/c1cccs1)NC(=S)NNC(=O)Cc1cccs1	NRP1-CendR mod 29 (no result: ERp5 block)
Cc1ccc(S(=O)(=O)N(C)C[C@H]2OCCCC[C@H](C)Oc3ccc(NS(=O)(=O)c4ccccc4)cc3C(=O)N([C@@H](C)CO)C[C@@H]2C)cc1	none (no result: ALR inh, NRP1-CendR mod, PDI inh)
CCC(=O)N(C)C[C@H]1Oc2cc(-c3ccc(OC)cc3)ccc2S(=O)(=O)N([C@H](C)CO)C[C@H]1C	none (no result: ALR inh, NRP1-CendR mod, PDI inh)
C=CCN1C=CC(=C/C=C(/C#N)C(=O)OCC)C=C1	ALR inh 84 (no result: ERp5 block)
CCN(CC)c1ccc(CNc2nc3ccccc3n2CC)cc1	ALR inh 99 (no result: PglD DTNB)
C/C(=N\NC(=O)c1c(C)nc2ccccn12)c1ccc(C(C)(C)C)cc1	none (no result: ARNT-TACC3 inh)
CCCNC(=O)N1CC2(C1)[C@@H](c1ccccc1)[C@H](CO)N2C(=O)C1CC1	none (no result: PglD DTNB, ALR inh, ARNT-TACC3 inh, NRP1-CendR mod, PDI inh)
Cc1noc(NS(=O)(=O)c2ccc(NC(=O)CSc3nc4ccccc4s3)cc2)c1C	ALR inh 99 (no result: ERp5 block)
C[C@@H]1CCCCO[C@H](CN(C)Cc2ccncc2)[C@H](C)CN([C@@H](C)CO)C(=O)c2cc(NC(=O)c3ccncc3)ccc2O1	none (no result: ALR inh, NRP1-CendR mod, PDI inh)
COc1cc(C=NO)nc(-c2ccccn2)c1	ARNT-TACC3 inh 59.2 (no result: PglD DTNB, ALR inh)
CCCNC(=O)Nc1ccc2c(c1)C(=O)N(C)C[C@@H](OC)[C@H](C)CN(C(C)=O)[C@@H](C)CO2	none (no result: ALR inh, NRP1-CendR mod, PDI inh)
CCOc1ccc2[nH]c3c(NCCO)ncnc3c2c1	ALR inh 88.7
O=C(CCl)N1N=C(c2ccco2)CC1c1cccs1 (stereo unspecified)	none (no result: ERp5 block)
COc1ccc(C2/C=C\CN(C(=O)C3CCCCC3)CC(=O)N2Cc2ccc(F)cc2)cc1 (stereo unspecified)	NRP1-CendR mod 34 (no result: ALR inh)
C1CCC(n2nnnc2CN2CCCC2)CC1	none (no result: ERp5 block)
C[C@@H]1CN([C@H](C)CO)C(=O)c2cc(NC(=O)Nc3ccc(F)cc3)ccc2O[C@@H]1CN(C)C(=O)Nc1ccc(F)cc1	none (no result: ALR inh, NRP1-CendR mod, PDI inh)
C[C@@H]1CN([C@H](C)CO)C(=O)c2cc(NC(=O)Cc3ccccc3)ccc2O[C@H]1CN(C)S(=O)(=O)c1ccccc1	none (no result: ALR inh, NRP1-CendR mod, PDI inh)
O=c1cc(CO)oc(C(Nc2ccccn2)c2cccc(F)c2)c1O (stereo unspecified)	ALR inh 97.5
COc1cccc(CNC(=O)C[C@@H]2CC[C@H](NC(=O)C3CCOCC3)[C@H](CO)O2)c1	none (no result: ALR inh, NRP1-CendR mod, PDI inh)
C=CCc1cccc(CNc2ccc(Br)cc2)c1O	ALR inh 98 (no result: PglD DTNB)
COc1cccc(NC(=O)CN(C)C(=O)c2cccc(NS(=O)(=O)c3ccccc3)c2)c1	NRP1-CendR mod 30
CCC(=O)Nc1ccc2c(c1)C(=O)N(C)[C@@H]1CC[C@@H](CC(=O)N3CCCCC3)O[C@H]1CO2	none (no result: ALR inh, NRP1-CendR mod, PDI inh)
COc1cccc(NC(=O)N2C[C@H](O)COC[C@H]3O[C@H](CC(=O)NCCCN4CCOCC4)CC[C@@H]32)c1	none (no result: ALR inh, NRP1-CendR mod, PDI inh)
